# Source: PubChem BioAssay AID1508600 (Functional Genomics Laboratory (NCATS/FGL), 2020)
# In all, about 53,000 sequences went through this assay and about 3,700 (7%) were called active. This excerpt belongs to a sample that is enriched for actives. Values without a mark were called inactive.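 Rule for the calls: active = gene knockdowns whose robust z-score for IL-1 alpha signal is at least 2 or at most -2, so actives lie on both sides; inactive = the rest.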
# Experiment: Components of the Cytosolic LPS Sensing Pathway: Gene Identification via Genome-wide siRNA Screen;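 note: robust z of the log signal after scaling to non-targeting control siRNA wells of the plate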
# Settings: RAW264.7 macrophages, IL-1a HTRF, actives lie on both sides, screened at 100 nM (by protocol), cells primed 5 h with Pam3CSK4 first
# How it was run: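 Using IL-1a HTRF as read-out, the screen measured release from RAW264.7 cells after 48h siRNA knockdown (100 nM), 5 h Pam3CSK4 priming and 24 h cytosolic LipidA. Values were expressed relative to negative-control wells as robust z-scores.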
row,Sequence,z-score
1,GGUCAUCGUGUGCAACCUCTT against Zcchc3,-3.24 (active)
2,GGAGCUGGUGUUGAGUGAGTT against Slfnl1,-1.81
3,GGCGGUUUUAGUGAAUAACTT against Golm1,2.17 (active)
4,GGUGCUUGAUUUUGUGCAGTT against Psmd13,-0.00516
5,GCCACUGGUUCACCAUGCATT against Ugt1a9,-0.52
6,CCAAAACCUCAUGCUGAAATT against Zfp758,0.396
7,GCAAAUGUUGCCCAUCGUGTT against Ppp2r1b,0.44
8,GGUGAACGAUGUCAACUUUTT against Dvl1,-0.545
9,CGAAAUUGCUGACUCAGAATT against Arl6ip6,0.549
10,GGUUGUUGCGCAAAUUUAATT against Vmn2r7,1.43
11,GGCCAUGUUCCACACAUUATT against Grm1,1.49
12,GGACUUUGAAAAGAGAAUUTT against Polb,-0.213
13,GGGCAAUCGACUGAGAAUUTT against Lingo4,-0.0246
14,GGAAAAGGAAGAACUGAUUTT against Sptlc1,-0.477
15,GGCAGAGCCAGGAUGUCUUTT against Msmb,-1.2
16,CGCUCACUGGUUUUUAAUUTT against Itpripl2,0.694
17,GGGAGACAAUCGUUUUAGCTT against Tgfbi,0.698
18,CGAUGAUGAACGAUGGACATT against Mmp3,2.47 (active)
19,GGUACAACAGACUAUGCAATT against Snai1,0.886
20,GCCACAUCCUAUGUGAUGATT against Olfr1349,-0.647
21,GGAAACACGUCUCCUCCAUTT against Krt87,1.26
22,CGAGCAAAUCUCAUUCAAGTT against Oxgr1,3.07 (active)
23,CCAAACUUUUGUGGAACAGTT against Galnt9,0.0294
24,GGAUGAAGAAAACUGGCUUTT against Tsx,-0.764
25,GGAAUUCAUACCCUUGUUGTT against B3gnt5,-0.486
26,GCUGAAGACACUCUGUGAATT against Ehbp1l1,-1.7
27,CGUCCUAGGAAUCUACUUUTT against Itgad,2.63 (active)

row,Sequence,z-score
1,GGAGUGCAGUCACUAUUUGTT against Il2rg,-0.0154
2,GGCAUACCCAAAAAUAGAATT against Eif1a,0.139
3,GGCCUUGGUGAAAAUGCAGTT against Plaat1,-2.07 (active)
4,CCUGGAGAUCCCUCACUUUTT against Olfr1351,1.39
5,CCACGCUCUCAAGGUAUAGTT against Cyp2d22,-2.81 (active)
6,GCCCGUUCCACUUUUGGAGTT against Nedd1,2.2 (active)
7,GCAUACAAGACCGUGAUCATT against Psmc4,-2.03 (active)
8,CCCAGAAGACCCGAACUUUTT against E130006D01Rik,0.378
9,GCCUCUUUAUAAUAUAAGGTT against Pcgf6,-0.687
10,GGAUGUAUGAUGCAGUUAUTT against Olfr1211,1.89
11,CGGUGAUAGUGGAGUUUGUTT against Olfr266,0.542
12,GGACCUUUUUUGUUCAAAATT against Rasd1,0.157
13,GGACUGCCUUAAUUAAAGUTT against Coa6,1.7
14,CCCGAGAACAUCUUGUACGTT against Rps6ka4,2.69 (active)
15,GGUGAAGCAAAACGGAGGATT against H2-M10.1,0.512
16,GCCUUUCUCGUUCCUAUAGTT against Plgrkt,-2.42 (active)
17,GGAACAAACCAAGUUCACATT against Kcnip2,-0.66
18,GCAACGUGGUCAUCAAUCUTT against Ndufa9,-0.743
19,GGACACAGCAAGGAAGAAATT against Mad2l1bp,0.335
20,CCUCUCUAGGCCAUGUUCUTT against 1110008P14Rik,0.381
21,GCCCAAAAAGUGCUUGCUGTT against Tmem215,-1.76
22,GGACUUUGCCCUGGAUUCUTT against Cnot1,-0.216
23,CGGUGAUGGUUCAUUUGCATT against Zmiz2,1.36
24,GGACCUCACAGAUUAUGGGTT against Ebi3,0.693
25,GGCUUUGGACUGUAUGACCTT against Ccdc159,-0.923
26,CCCUCUAUCAGUUACCCUGTT against Mcpt2,0.686
27,CCAUUCGAUACCUCGUGCATT against Dhps,-0.249
